Source: PubChem BioAssay AID602399 (Sanford-Burnham Center for Chemical Genomics, 2012)
The campaign covered roughly 360,000 compounds. About 2,800 (0.78%) were called active. The full list was thinned out, with actives kept by preference. Unmarked numbers belong to inactive results. No stated cut-off is given here; in the data, active means inhibition above about 26%; inactive means the rest.

Test system: Nicotinate-nucleotide adenylyltransferase NadD (Staphylococcus aureus N315)
Test: inhibitors of S. aureus NadD, primary screen, biochemical, colorimetric, uHTS (AID 602399)
Conditions: purified NadD enzyme, colorimetric absorbance read-out; at 20 µM; hits give high values

Compound	inhibition
C=CCOc1ccc(/C=C/C(=O)OCC(=O)NCC2CCCO2)cc1 (stereo not given)	0.0871%
Cc1cc2nc(-c3ccco3)c(Cc3cccc(F)c3)n2c(C)c1Br	50.5% (active)
Cc1ccc(NC(=O)c2sc3nc(N)c(C#N)cc3c2N)cc1	12.7%
Cc1cc2nc(-c3ccc(F)cc3)c(Cc3ccsc3)n2c(C)c1Br	16.1%
CCOc1ccc(NC(=O)CCNC(=O)c2ccc(Br)cc2)cc1	-10.7%
CN(C)S(=O)(=O)c1ccc(N/C=C(\[N+](=O)[O-])S(=O)(=O)c2ccccc2)cc1	-3.76%
CCOc1ccc(CCN2C(=O)C(=O)N([C@@H](CC(C)C)CN3CCC[C@H]3CN3C(=O)C(=O)NC[C@@H]3Cc3ccccc3)C[C@@H]2CC(C)C)cc1	28.4%
COc1cccc(OCc2cc(/C=N/NC(=O)c3nc(Cl)c(Cl)c(N)c3Cl)ccc2OC)c1	45.5% (active)
CN(C)c1ccc(/C=N/NC(=O)c2ccc(Cn3cc(Br)cn3)o2)cc1	4.66%
C=CCc1cccc2cc(C(=O)N3CCN(C(=O)OCC)CC3)c(=O)oc12	-4.59%
COc1ccccc1N1CCN(c2nc(C)cc(=O)[nH]2)CC1	0.434%
O=C1CCC(C(=O)N2CCN(c3ccccc3Cl)CC2)CN1CC1CCCCC1 (stereo not given)	5.68%
COc1ccc(C(NC(=O)C2CCN(CCCc3ccccc3)CC2)c2cccs2)cc1 (stereo not given)	0.814%
CN(C)c1ccc(-n2cccc2/C=C2/SC(=Nc3ccc(F)cc3)NC2=O)cc1	24.9% (active)
Cc1cccc(C(=O)Nc2ccc(C(=O)/C=C/c3cccs3)cc2)c1	18.5%
NC(c1ccccc1)c1csc(NC(=O)Nc2cccc(C(F)(F)F)c2)n1 (stereo not given)	3.58%
CCCc1nc(SCC(=O)Nc2ccccc2OC)c2c(=O)n(C)c(=O)n(C)c2n1	-1.01%
O=C1N(c2ccccc2)C(=Nc2ccccc2)SC12CC2	-4.95%
CSCC[C@H](NC(=O)NCCc1ccc(F)cc1)C(=O)O	-3.24%
O=C(NCC1CCCCC1)NCC1CCCCC1	2.72%
COc1ccc(C)cc1NC(=O)c1ccc(-c2ccc(C(C)=O)cc2)o1	-8.65%
Cc1nccc(-c2ccc(-n3c(C)ccc3C)cc2)n1	3.88%

Compound	inhibition
O=C(CCc1ccccc1)NNc1ccc(F)cc1	-2.34%
O=C(NCC(=O)N1CCN(c2ccccc2O)CC1)c1ccc2ccccc2c1	31.5% (active)
Cc1noc(C)c1COC(=O)c1cc2ccccc2cc1O	-3.66%
O=C1Nc2ccc(Br)cc2/C1=N/N=C/C1=C(N2CCOCC2)C(=C\c2ccccc2)/CC1	30.5% (active)
Oc1ccc(C2Nc3cccc4cccc(c34)N2)cc1	57.7% (active)
Cc1ccc(NC(=O)CN(C)S(=O)(=O)c2cnc[nH]2)cc1C	-2.1%
Cc1nn(-c2ccc(F)cc2)c(Cl)c1/C=C(/CCC(=O)O)c1nc2ccccc2s1	6.39%
Cc1ccc(C2=NN(C(=O)CSc3nc(N)cc(N)n3)C(c3ccco3)C2)cc1 (stereo not given)	4.52%
C/C(=N\NC(=O)c1ccc(NS(=O)(=O)c2cccs2)cc1)c1ccc2ccccc2c1	11.2%
Cc1ccc(CSCC2Nc3ccc(C(=O)N4CCN(c5ccc(F)cc5)CC4)cc3NC2=O)cc1 (stereo not given)	73.7% (active)
COC(=O)c1c(NC(=O)COc2ccc(Cl)cc2Cl)sc2c1CC(C)(C)NC2(C)C	-5.59%
COC(=O)/C=C\C(=O)Nc1cccc([N+](=O)[O-])c1	7.18%
COc1ccc2c3c1O[C@H]1C[C@@H](O)C=C[C@@]31CCN(C)C2	-4.23%
CCCNC(=O)c1cnc(-c2ccccc2)nc1-c1ccccc1	-3.59%
Cc1oc2c(C)c3oc(=O)c(CC(=O)N[C@@H](CC(C)C)C(=O)N[C@@H](Cc4ccccc4)C(=O)O)c(C)c3cc2c1C	35.9% (active)
O=C(NCc1ccncc1)c1ccc(NS(=O)(=O)c2cccc([N+](=O)[O-])c2)cc1	-1.63%
Cc1ccc(/C=C/C(=O)Nc2ccc([N+](=O)[O-])c(NC(=O)/C=C/c3ccc(C)o3)c2)o1	47.9% (active)
Cn1cncc1C#Cc1c(-c2ccsc2)sc2ccccc12	30% (active)
CSc1nnc2c(n1)OC(c1ccsc1)N(C(C)=O)c1ccccc1-2 (stereo not given)	-0.91%
C=CCn1c(SCc2cccc(F)c2)nc2cc(C(=O)N3CCC(C(N)=O)CC3)ccc2c1=O	-4.38%
Cc1ccc(C(=O)N(CN2CCCC2=O)c2ccc(F)cc2)cc1	-3.99%
Cc1cccc(NC(=O)CN2CCN(C(=O)C3CCN(C(=O)/C=C/c4ccccc4)CC3)CC2)c1C	5.55%

Compound	inhibition
O=C(CSc1nnc(-c2cccnc2)n1Cc1ccco1)c1ccc(Cl)c(Cl)c1	30.6% (active)
O=C(CC1SC(=Nc2ccccc2)N(Cc2ccccn2)C1=O)Nc1cccc(Cl)c1 (stereo not given)	7.98%
Cc1cc(C)n2nc(C(=O)Nc3cccc(S(=O)(=O)N4CCOCC4)c3)nc2n1	-1.81%
COc1ccc(OC)c(/C=N/NC(=O)CSc2nnc(C)n2-c2ccccc2)c1	4.2%
COc1ccccc1/C=C/C=N/n1c(-c2ccc(Cl)cc2Cl)n[nH]c1=S	28% (active)
CCC(C(=O)OC)n1cnc2c(oc3ccccc32)c1=O (stereo not given)	-0.579%
COc1ccc(S(=O)(=O)N2CCOC2CNC(=O)C(=O)NCc2ccncc2)cc1OC (stereo not given)	-7.02%
CCc1ccc(-n2c(=S)sc3c(=O)n(-c4ccccc4OC)c(=S)[nH]c32)cc1	26.4% (active)
O=C(N1CCOCC1)N(Cc1ccccc1)c1ccccn1	-0.327%
Cc1ccc(C(=O)NNC(=O)c2cc3cc4ccccc4nc3s2)cc1	31.4% (active)
Cc1cc(C)c(S(=O)(=O)NN=C2c3ccccc3[C@H]3Cc4csc[n+]4[C@@H]23)c(C)c1	44% (active)
CCCc1nc2c3ccccc3ccn2c1Cc1ccccc1C(F)(F)F	1.56%
CC(NC(=S)Nc1ccc(S(N)(=O)=O)cc1)c1ccc2c(c1)OCO2 (stereo not given)	-0.72%
COCCNC(=O)Cn1cc2c(n1)CCCCC2	4.24%
Cc1cc(CNCc2c(C(=O)N(C)Cc3ccccc3)nc3ccccn23)nn1C	-2.9%
COc1ccc(-c2nc3cnccn3c2NC(C)(C)CC(C)(C)C)cc1O	-3.5%
O=C1CC(c2cccc(Cl)c2)CC(O)=C1C=Nc1ccccc1 (stereo not given)	-3.63%
Cc1ccc(Cn2c(=N)c(S(=O)(=O)c3ccc(C)cc3)cc3c(=O)n4ccccc4nc32)cc1	35.5% (active)
Cc1cccc(N2CCN(C(=O)/C=C/c3ccco3)CC2)c1C	-1.19%
O=C(Nc1ccc(OCCO)cc1)c1csc([C@H]2C[C@H](O)[C@@H](CO)O2)n1	-8.65%
COc1ccc(CCNC(=O)/C(C#N)=C2\N=C(NC(=O)c3cccs3)c3ccccc32)cc1	2.29%
O=C(O)c1ccc(NN=CC2=C(N3CCOCC3)/C(=C/c3ccccc3)CC2)cc1	19.5%

Compound	inhibition
NC(c1csc(NC(=O)Nc2ccccc2Oc2ccccc2)n1)c1ccccc1Cl (stereo not given)	40.7% (active)
N#CNC1=NCN(CCc2ccccc2)CN1	3.37%
O=C1CSC(=S)N1/N=C/c1ccc(O)c([N+](=O)[O-])c1	5.51%
Cc1ccc(Cl)c(NC(=O)CN(C)CC(=O)Nc2ccc(F)c(F)c2F)c1Cl	2.14%
COC(=O)[C@@]1(Cc2ccc(F)cc2)[C@H]2c3cc(C(=O)N4CCCC4)n(Cc4ccc(OC(F)(F)F)cc4)c3C[C@H]2CN1C(=O)c1ccccc1	13.9%
O=c1oc(-c2ccco2)nc2sc3c(c12)CCCCC3	-5.51%
CCOC(=O)N1CCN(S(=O)(=O)c2cc3c(cc2C)NC(=O)CO3)CC1	6.26%
Cc1cc(O)c(Sc2ccccc2)c(=O)o1	-2.78%
COc1cccc(-c2nn(-c3ccccc3)cc2/C=C(\C#N)C(=O)NCCCn2ccnc2)c1	29.3% (active)
CC(=O)c1c(C)[nH]c(C(=O)OCC(=O)Nc2sc3c(c2C#N)CCCC3)c1C	6.3%
Cc1ccc(C(=O)N/N=C\c2cc(Br)c(Br)o2)cn1	-3.68%
CCn1cc(C(=O)NC2CCCCCC2)c(=O)c2cc(S(=O)(=O)N3CCCCC3)ccc21	-1.8%
N#CCC(=O)Nc1ccc(C(=O)OCC(=O)Nc2sc3c(c2C#N)CCCC3)cc1	32.6% (active)
O=C(CCN1CCCCC1)N=Nc1c(O)[nH]c2ccccc12	-5.32%
CCOc1ccc(-c2cn(S(=O)(=O)c3cccc4nsnc34)nc2N)cc1	-0.18%
O=C(Nc1ccc(N2CCN(C(=O)c3cccs3)CC2)cc1)c1cccnc1Cl	4.87%
CCCCNC(=O)C[C@@H]1C[C@@]2(C(=O)OCC)CCC=C2N(Cc2cccc3ccccc23)C1=O	-3.88%
COc1ccc(-c2nn(-c3ccccc3)cc2/C=N/Nc2ccccn2)cc1OC	30.9% (active)
N#Cc1cc([N+](=O)[O-])ccc1Oc1cccc(/C=N/NC(=O)c2ccc(Cl)cc2)c1	19.4%
